Bioassay records from PubChem BioAssay.
HSF-1 act: increases HSF-1 driven luciferase reporter signal; 300,000 compounds, 1.7% hits; AID 504408; activation, % at 9 µM; NIH3T3-HGL HSF-1 luciferase reporter, MG132, 8 h; 100% = twice DMSO control signal;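 active means mean replicate activation of at least 50% with a set share of replicates each reaching 50%; inconclusive means only one of those two conditions met; inactive means mean below 50% and too few replicates reaching it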;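 further: 0% = median of the neutral control wells and 100% = twice that signal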
Wnt bcat act: activators of Wnt/beta-catenin signaling. Wnt/beta-catenin reporter cell assay, activator, plate reader. activation, % at 9.35 µM. 300,000 compounds, 1.2% hits. AID 743398; in the data active means activation above about 30%, passing the limit was not always enough; inconclusive means no clear call, values can overlap the other calls;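 further: 0% = neutral control wells and 100% = positive control wells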
MITF TRPM1 HTS: increases MITF-driven TRPM1 promoter luciferase signal | 300,000 compounds, 0.75% hits | activation, % at 12.5 µM | SK-MEL-5 TRPM1-promoter luciferase, 24 h; % of positive control, neutral wells = 0;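 active means mean activation of at least 80% with every replicate also reaching 80%; inconclusive means mean reaches 80% but some replicate falls short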;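 further: 0% = neutral control wells and 100% = parthenolide positive control wells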
HSF1 inhib: HSF1 inhibition | NIH3T3-HGL HSE-luciferase, MG132-induced, luminescence 8 h; hits give low values | activity change, negative = inhibition, % at 7.5 µM (by protocol) | 300,000 compounds, 0.77% hits;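 active means more than half of replicate wells show activity change below -50%, luminescence cut by over half; inconclusive means some wells, but at most half, below -50%; inactive means no replicate well below -50%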;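 further: luciferase reports HSF-1 transcriptional activity via heat shock element; 0% = median of DMSO wells and -100% = zero luminescence signal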
esBAF inh: blocks esBAF chromatin remodeling in mouse ES cells | Bmi1-luciferase knock-in reporter, 24 h; 100% = twice the neutral-well signal | reporter increase, % at 12.5 µM | 350,000 compounds, 2% hits | AID 602393; in the data active means activation above about 40%; inconclusive means no clear call, values can overlap the other calls;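 further: 0% = median of the plate's neutral control wells and 100% = double that signal; a rise in the Bmi1 reporter signal indicates esBAF inhibition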
Active calls of the source: *; u = inconclusive; x = no result given. Shown are actives, neighbours in structure and some others; about 3.9% of the full set was active somewhere.

SMILES	HSF-1 act	Wnt bcat act	MITF TRPM1 HTS	HSF1 inhib	esBAF inh
C[C@H](CO)N1C[C@H](C)[C@H](CN(C)C(=O)C2CC2)Oc2cc(C#Cc3ccccc3)ccc2S1(=O)=O	x	x	x	x	3.3
COc1ccc(S(=O)(=O)Nc2ccc3c(c2)C(=O)N([C@H](C)CO)C[C@H](C)[C@@H](CN(C)C(=O)Nc2ccccc2)OCCCC[C@H](C)O3)cc1	x	x	x	x	7.8
Cc1cc(C)nc(NC(=O)CCCC(=O)O)c1	8.8	x	-3.2	-0.5	x
Cc1nn2cc(-c3ccc(Cl)cc3)cnc2c1Cl	35.3	32.2*	126.2*	24.4	72.4*
O=C(C[C@H]1C[C@@H]2c3cc(NC(=O)NC4CCCC4)ccc3O[C@@H]2[C@@H](CO)O1)NCCN1CCCCC1	x	x	x	x	-2.7
Cc1ccccc1CS(=O)(=O)c1ncc(Cl)c(C(=O)Nc2ccc(F)cc2)n1	-27.9	0.1	-91.5	-12.0	-3.3
C[C@@H]1CN([C@@H](C)CO)C(=O)c2cc(NC(=O)Nc3ccccc3)ccc2O[C@@H]1CN(C)S(C)(=O)=O	x	x	x	x	1.3
c1ccc(-c2ccc(-c3nc(-c4cccnc4)no3)cc2)cc1	39.8	u	48.3	5.4	3.5
COc1ccccc1OCc1csc(NC(=O)c2ccco2)n1	46.7	x	66.8	16.3	76.7*
Cc1noc(C)c1NC(=O)N(C)C[C@@H]1OCc2ccccc2-c2ccccc2C(=O)N([C@@H](C)CO)C[C@@H]1C	x	x	x	x	3.2
Cc1ccc(O)c(-c2cc(C(F)(F)C(F)F)[nH]n2)c1	80.0*	-3.2	22.4	49.9	-0.4
O=C(CCc1ccccc1)Nc1ccc2ccccc2n1	92.3*	55.8*	100.3*	41.3	x
O=C(CSc1n[nH]c(-c2cccs2)n1)N1CCCC1	x	4.0	x	x	1.0
Cc1ccc(-c2nc3ccccc3[nH]2)s1	51.0*	x	60.6	30.6	x
COc1ccc(NC(=O)CCC(=O)Nc2ccc3nc(N4CCOCC4)cc(C)c3c2)c(OC)c1	16.5	3.2	60.5	7.3	42.1*
O=[N+]([O-])c1ccc(C=NNc2ccccc2)cc1	x	14.5	69.7	x	44.2*
COc1ccc(NC(=S)N/C(=N/S(=O)(=O)c2ccc(C)cc2)c2ccccc2)cc1	31.7	7.4	30.9	12.5	58.8*
CC(=O)Cn1cnc2c(cnn2-c2ccc(C)c(C)c2)c1=O	59.0*	21.7	u	7.4	u
COc1ccccc1NC(=O)COC(=O)C1CC2C=CC1C2 (centres undefined)	-2.7	-0.3	-9.4	-1.2	x
CSc1nsc(SCC(=O)Nc2ccc3c(c2)OCCO3)n1	54.8*	26.3	69.4	24.3	42.8*
CCCNC(=O)C[C@H]1CC[C@@H]2[C@H](COC[C@@H](O)CN2Cc2ccccc2F)O1	x	x	x	x	-4.3
COCCn1c(C)cc(C(=O)COC(=O)c2ccc(Cl)c(S(N)(=O)=O)c2)c1C	-62.4	22.2	39.0	-60.5*	-11.1
Nc1nnc(CC(=O)N/N=C/c2ccc(-c3cccc(C(=O)O)c3)o2)s1	14.9	37.8*	8.1	2.3	x
O=c1c2[nH]c3ccccc3c2ncn1C1CCCCC1	8.1	x	x	1.9	61.7*
C[C@H]1CN([C@@H](C)CO)C(=O)c2cc(NC(=O)Nc3ccccc3)ccc2O[C@@H]1CN(C)C	x	x	x	x	-2.3
SMILES	HSF-1 act	Wnt bcat act	MITF TRPM1 HTS	HSF1 inhib	esBAF inh
CC(=O)N1CCC2(CC1)C/C(=N\NC(=S)Nc1ccccc1C)c1cc(O)ccc1O2	-3.0	-0.3	-7.4	-12.4	3.4
Cc1ccc(C(=O)NN=Cc2ccc3c(c2)OCO3)cc1	x	8.5	45.4	x	48.1*
Cc1ccc(NC2=CC(=O)CC(C)(C)C2)c(N)c1	-0.5	-0.1	x	-2.8	8.6
c1ccc2nc3c(nc2c1)OCC1CCCCN31 (centres undefined)	36.3	21.6	54.8	8.7	48.1*
COc1cc(/C=N/NC(=S)NC2CC3CC2C2C=CCC32)ccc1O (centres undefined)	-5.1	19.5	x	2.4	47.8*
Cc1ccc(NC(=O)Nc2cnccn2)cc1	25.0	9.6	53.9	13.7	x
O=C1NC(c2ccc(O)cc2)Nc2ccccc21 (centres undefined)	17.8	8.6	x	12.0	18.6
CN1CCN(C(=O)C[C@@H]2C[C@@H]3c4cc(NC(=O)Nc5ccccc5)ccc4O[C@@H]3[C@H](CO)O2)CC1	x	x	x	x	6.2
CC(C)CC(=O)NC(NC(=O)CC(C)C)c1cccc([N+](=O)[O-])c1	-76.6	-1.4	-14.0	-69.6*	-1.6
CN1C(=O)c2cc(NC(=O)C3CCCCC3)ccc2OC[C@@H]2O[C@H](CC(=O)NCCc3ccncc3)CC[C@H]21	x	x	x	x	-1.3
CCOC(=O)c1nn(-c2ccc(Br)cc2)cc1C(=O)c1cccc2ccccc12	39.5	x	72.8	23.7	78.2*
